From PubChem
The full list was thinned out, with hits kept by preference.
GIRK2 act – activators of NPY4-receptor-primed GIRK2 channels, summary, cell-based, HEK293, thallium flux | 34,000 tested, under 10 active | activation (% efficacy), % for hits at 37.5 µM | G protein-activated inward rectifier potassium channel 2 (Homo sapiens), P48051 | AID 1259324, 2017 | HEK293 GIRK2/NPY4 cells, thallium flux fluorescence;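 active means primary screen hit, no activity in plain HEK293 cells, and in GIRK2-only cells above 5% efficacy rising with concentration; inactive means the rest, including fluorescent compounds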;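 further: efficacy is normalized control-subtracted fluorescence 15 s after thallium addition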
Target sequence (P48051 whole entry, looked up): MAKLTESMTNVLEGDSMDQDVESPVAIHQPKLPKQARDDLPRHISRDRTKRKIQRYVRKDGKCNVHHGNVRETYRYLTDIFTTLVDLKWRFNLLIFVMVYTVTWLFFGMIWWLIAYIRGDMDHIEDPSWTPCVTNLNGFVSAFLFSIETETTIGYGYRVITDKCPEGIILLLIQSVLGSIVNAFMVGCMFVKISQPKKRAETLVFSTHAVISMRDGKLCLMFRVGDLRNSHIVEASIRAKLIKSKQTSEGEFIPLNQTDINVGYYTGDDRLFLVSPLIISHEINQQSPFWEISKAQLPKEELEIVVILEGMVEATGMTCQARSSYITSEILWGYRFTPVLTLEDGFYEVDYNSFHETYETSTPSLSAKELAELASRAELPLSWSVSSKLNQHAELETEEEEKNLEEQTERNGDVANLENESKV
AMPAR-TARP mod – modulators of GluA2-stargazin AMPA receptor complexes, primary screen, cell-based, membrane potential dye; calls only at 30 µM; 40,000 compounds, 3.5% hits; Voltage-dependent calcium channel gamma-2 subunit (Mus musculus) + Glutamate receptor 2 …; HEK293 GluA2+stargazin, membrane potential dye (FDSS), glutamate EC50; hits were called plate by plate, in both directions;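 active means any of four per-well response measures lying three or more SD from its plate-wide compound average, in either direction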
Starred values were filed as active, the others as inactive; i = inactive; · = no result shown; + = active, no number; ! = repeats disagree.

SMILES	GIRK2 act	AMPAR-TARP mod
COc1ccc(N2C(=O)CN(CCc3ccccc3OC)C3CS(=O)(=O)CC32)cc1 (stereo unspecified)	i	i
O=C(Nc1ccc(Cl)c(Cl)c1)Nc1ccc2cn[nH]c2c1	i	i
COc1ccc(OC)c2sc(N(CCN3CCOCC3)C(=O)/C=C/c3ccc([N+](=O)[O-])cc3)nc12	i	i
O=C(CSc1ccc(-c2ccc3c(c2)OCO3)nn1)Nc1ccccc1Cl	i	i
NC(=O)C1CCN(C(=O)c2csc(Nc3ccc(OC(F)F)cc3)n2)CC1	i	i
O=C1c2cc(NC(=O)C3(c4cccs4)CCCC3)ccc2OCCC2CCCCN12 (stereo unspecified)	i	+
COc1ccc2nc(-c3cccc(NC(=O)Nc4ccc(OC)c(OC)c4)c3)cn2n1	i	i
COc1cc(/C=C/C(=O)c2ccc(O)cc2)cc(OC)c1OC	·	i
CNC(=O)c1nsc(C(=O)NCc2ccc(OC)c(OC)c2)c1N	i	+
CS(=O)(=O)N1CCCC(C(=O)N(Cc2ccccc2)Cc2ccccc2)C1 (stereo unspecified)	i	i
C=CCN1CC(c2nc3ccccc3n2Cc2ccc(C)cc2)CC1=O (stereo unspecified)	·	i
COc1ccc(C(=O)N2CCN(c3ncnc4c3nnn4C)CC2)cc1	i	i
COc1ccc(S(=O)(=O)NCC(C)(O)C2CC2)cc1Cl (stereo unspecified)	i	i
COc1ccc(S(=O)(=O)NCCOc2ccc(-c3ccc(F)cc3)nn2)cc1	i	i
Cc1ccc(C(C)C)cc1S(=O)(=O)N1CCC2(CC1)NC(=O)N(Cc1ccccc1)C2=O	i	i
CCOc1ccc(S(=O)(=O)Nc2cc(Cl)ccc2O)cc1C	i	i
COc1cccc2cc(C(=O)CS(=O)(=O)c3ccccc3)c(=O)oc12	·	+
O=S(=O)(c1cccc(F)c1)N1CCN(c2ccc3nnc(C4CC4)n3n2)CC1	i	i
Cc1cc(N2CCN(Cc3ccccc3)CC2)nc(-n2cc([N+](=O)[O-])cn2)n1	i	+
COc1ccc(OC)c(-c2ccc(SCC(=O)NC3CCCC3)nn2)c1	i	i
Cc1cnc2c(c1SCC(=O)N1CCCCC1)c(=O)n(C)c(=O)n2C	i	i
O=C1CC(c2nc3ccccc3n2CC2CCCCC2)CN1CCc1ccccc1 (stereo unspecified)	·	+
CC(C)(C)c1ccc(C(=O)N2CCC3(CC2)CC(=O)c2ccccc2O3)cc1	·	i
Cc1cc(-c2nnc(NC(=O)c3nc4ccccc4s3)o2)nn1C	i	+
O=C(CSc1nc(=O)n(CCCO)c2c1CCC2)N1CCc2ccccc21	i	+
SMILES	GIRK2 act	AMPAR-TARP mod
COc1ccc(S(=O)(=O)N2CCN(Cc3nnnn3-c3ccc(C)cc3)CC2)cc1C	i	+
C=CCN(CC=C)C(=O)Cn1c(C2CC(=O)N(c3ccccc3C)C2)nc2ccccc21 (stereo unspecified)	i	i
O=c1nc(SCc2cccc([N+](=O)[O-])c2)c2c(n1CCCO)CCC2	i	i
CC(C)(C)C(=O)Nc1sc2c(c1C#N)CCN(Cc1ccccc1)C2	i	+
Cc1cccc(-n2nc3c(c2-n2cccc2)CN(C(=O)c2cc(C)oc2C)C3)c1	i	+
Cc1c(Cl)cccc1S(=O)(=O)N1CCC(Cn2c(C)nc3ccccc32)CC1	i	+
Cn1nnc2c(SCC(=O)NCc3ccccc3)ncnc21	i	i
COc1ccc(C(C)C)cc1S(=O)(=O)Nc1cc(Cl)ccc1O	i	i
O=C(Nc1cccc([N+](=O)[O-])c1)C(=O)N1CCN(c2cccc(Cl)c2)CC1	·	+
COc1ccc(-c2noc(-c3cc(-c4ccccc4)n[nH]3)n2)cc1	·	i
CCOc1cccc2cc(C(=O)NCc3ccncc3)c(=O)oc12	i	+
O=[N+]([O-])c1ccc(S(=O)(=O)NCC2COC3(CCCCC3)O2)cc1 (stereo unspecified)	i	i
CCCc1c(C(=O)NC2CCCCC2)nnn1-c1ccccc1	i	+
COc1ccc(C2(CNS(=O)(=O)c3c(C)n[nH]c3C)CCCC2)cc1	i	+
COc1ccc(CCC(=O)NNC(=O)c2cccn(Cc3ccc(F)cc3)c2=O)cc1	·	i
COc1ccc(-c2nc(S(=O)(=O)c3ccccc3)c(NCCN3CCOCC3)o2)cc1	i	i
CCCc1c(C(=O)NCCO)nnn1-c1ccc(C)cc1	i	i
COc1ccccc1C(=O)N1CCC(c2nnc(C3CC3)o2)CC1	i	i
Cc1cnc2c(c1N1CCN(C(=O)c3ccco3)CC1)c(=O)n(CC(=O)NC(C)C)c(=O)n2C	·	i
COc1cc(S(=O)(=O)NCCNc2cc(-n3cccn3)ncn2)c(C)cc1C	i	i
CCOc1ccccc1C(=O)Nc1cccc(-n2c(C)nc3ccccc3c2=O)c1	·	i
O=C(NCCOc1ccc(F)cc1)c1nc(-c2cnccn2)no1	i	i
Cc1cc(-c2nnc(NC(=O)c3cc(Cl)sc3Cl)o2)nn1C	i	i
CCCCN1CC(c2nc3ccccc3n2CCOc2ccccc2OC)CC1=O (stereo unspecified)	·	+
Cc1cc(C)c(S(=O)(=O)N2CCN(c3cccc(C)c3C)CC2)c(C)c1	·	+
SMILES	GIRK2 act	AMPAR-TARP mod
O=C(Cn1cnc(-c2cccs2)cc1=O)NCCn1nc(-c2ccco2)ccc1=O	i	i
Cn1nc2c3c(cccc3c1=O)-c1ccccc1-2	·	+
O=S(=O)(Cc1ccc(Cl)cc1)NCC(c1ccco1)N1CCOCC1 (stereo unspecified)	i	+
O=[N+]([O-])c1cccc(S(=O)(=O)NCC2COC3(CCCCC3)O2)c1 (stereo unspecified)	i	+
COc1ccc(CCS(=O)(=O)N2CCC(c3cccs3)CC2)cc1	i	i
O=C(Nc1ccc(Cc2ccncc2)cc1)c1ccc(-c2ccc([N+](=O)[O-])cc2Cl)o1	i	i
CCn1c(=O)c2c(nc3oc(C)c(C)n32)n(C)c1=O	i	+
COc1ccc(NC(=O)CN2CCN(c3nccn3-c3ccc(C)cc3)CC2)cc1OC	·	i
Cc1cc(F)ccc1S(=O)(=O)N1CCC(c2cccs2)CC1	i	i
CC(C)S(=O)(=O)c1ccc(C(=O)Nc2nc3c(s2)CSc2ccccc2-3)cc1	i	i
O=C(NCC(F)(F)F)c1ccc(N2CCC(Cc3ccccc3)CC2)nn1	i	+
CCOc1ccc(NC(=O)CSc2nc(=O)n(CCO)c3c2CCCC3)cc1	i	+
